This excerpt belongs to a sample that is enriched for hits.
TTR transcr act: activators of transthyretin transcription. SH-SY5Y TTR promoter Gaussia luciferase, luminescence; 100% = recombinant luciferase protein wells. activation, % at 16.7 µM. hit rate 1.3% among 92,000. AID 1117267;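 active = activation above the mean of all tested compounds plus 3 SD, cut at about 9.5% in these data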;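 also: cells exposed to compounds for one day before reading; 0% = median of all test compound wells on the plate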
TTR inh HuH7: decreases TTR transcription in HuH7 cells in activator counter-screen; shares compounds with TTR transcr act; HuH7 TTR promoter-Gaussia luciferase reporter, luminescence; inhibition, % at 16.7 µM; hit rate 4% among 1,100; AID 1117279;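 active = average inhibition above the solvent-only control wells' mean plus 3 SD, cut at about 15% in these data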;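 also: 0% = cells with DMSO only and 100% = cells with inhibitor control FD; inhibitors lower well luminescence so higher value means more inhibition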
TTR up confirm: human TTR transcription activation, confirmation; shares compounds with TTR transcr act; SHSY5Y TTR promoter Gaussia luciferase, luminescence; 100% = purified Lucia enzyme wells, no cells; activation, % at 16.7 µM; 1,100 tested, under 10 active;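 active = mean activation above a set limit taken from the earlier primary screen, cut at about 11% in these data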;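 also: 0% = DMSO-treated cells and 100% = recombinant Lucia luciferase without cells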
An asterisk follows results filed as active.

SMILES	TTR transcr act	others
FC(F)(F)c1ccccc1Cn1ccc2ccc(-c3ccc4ccn(Cc5ccccc5)c4c3)cc21	-2
Cc1ccccc1CN1CCCCC(NC(=O)c2cccc([N+](=O)[O-])c2)C1=O (stereo not drawn)	-2
CCOC(=O)[C@]12CCCC=C1N(Cc1ccc(OC)cc1)C(=O)[C@@H]2CC(=O)N1CCN(C(=O)C2CC2)CC1	3
COc1ccc(C2Nc3ccccc3C(=O)N2Cc2ccco2)cc1COc1c(C)cc(NC(C)=O)cc1C (stereo not drawn)	-3
COc1ccccc1C(=O)C1CCCN(C(=O)c2ccc3c(c2)OCCO3)C1 (stereo not drawn)	1
COc1ccc(CN2C3=NC(c4ccccc4)CC(=O)N3/C(=C\c3ccccc3)C2c2ccccc2)c(OC)c1 (stereo not drawn)	-1
O=C(NC1CCCCN(Cc2cccc(Cl)c2)C1=O)c1ccc(Cl)cc1Cl (stereo not drawn)	-2
COc1ccccc1NS(=O)(=O)c1cc(NC(=O)CCNC(C)=O)ccc1C	-1
COc1ccc2cc3c(N)nn(C(=O)c4ccccc4[N+](=O)[O-])c3nc2c1	26*	TTR inh HuH7=26*;TTR up confirm=-1
Cc1cccc(OCC(=O)NNC(=O)CCc2ccccc2)c1	0
Cc1cc(O)c2c(C)c(CC(=O)N3CCN(C(=O)C4COc5ccccc5O4)CC3)c(=O)oc2c1 (stereo not drawn)	9.8*	TTR inh HuH7=10;TTR up confirm=-1
S=C(NCc1cccs1)Nc1cccc2ccccc12	1
Cc1cccc(NC(=O)CCCSc2nc3ccccc3[nH]2)c1	1
CCOc1ccc(CCNC(=O)c2c(C)nn(-c3ccccc3)c2Cl)cc1OCC	12*	TTR inh HuH7=-16;TTR up confirm=0
O=C(Nc1ccc(F)cc1)OCc1cn(Cc2ccccc2F)nn1	0
CC1=C(C)[N+](=O)C2CCCCC2N1[O-] (stereo not drawn)	13*	TTR inh HuH7=-6;TTR up confirm=0
COc1cccc(NC(=O)Nc2nc3ncccn3c2-c2ccc(C(F)(F)F)cc2)c1	2
COc1ccc(CN2CCN(Cc3cccc(Oc4ccccc4)c3)CC2)c(OC)c1OC	-2
CCOc1ccc2nc(NC(=O)CSc3nc(SC)ns3)sc2c1	20*	TTR inh HuH7=-8;TTR up confirm=1
CC(=O)c1sc(-c2ccccc2)cc1NS(=O)(=O)c1ccc(C)cc1	4
CCOC(=O)C1=C(c2ccccc2)OC(N)=C(C#N)C1C1CCCCC1 (stereo not drawn)	-2
COc1ccc(Oc2nc(-c3ccccc3)ncc2S(=O)(=O)c2ccccc2)cc1	6
Cc1ccc(CN2CCCCC(NC(=O)c3ccccc3C)C2=O)cc1 (stereo not drawn)	0
O=C(NCCc1ccc(Cl)cc1)c1ccc(CS(=O)Cc2ccccc2Cl)o1 (stereo not drawn)	15*	TTR inh HuH7=1;TTR up confirm=0
COC(=O)[C@@]12CCCCC3=C1N(CCC3)C(=O)[C@H]2CC(=O)N1CCOCC1	-1
SMILES	TTR transcr act	others
COC(=O)[C@]12C[C@H](CC(=O)NCCC(C)C)C(=O)N(CCc3ccc(OC)c(OC)c3)C1=C[C@H](COCc1ccccc1)O[C@@H]2C	0
CCOC(=O)[C@@H](NC(=O)[C@@H]1CC=C[C@@H]2CCN(Cc3ccc(Cl)cc3)C(=O)[C@@H]21)C(C)C	1
COc1ccc(Cn2ccc3ccc(-c4ccc5ccn(C(=O)C6CCCCC6)c5c4)cc32)cc1	-1
CCOc1ccc(NC(=O)CN2CCN(CC(=O)Nc3ccc(C(=O)OC)cc3)CC2)cc1	-1
CC(/C=C1\SC(=S)N(C(C(=O)O)c2ccccc2)C1=O)=C\c1ccccc1 (stereo not drawn)	0
CC(C)CN(CCCNC(=O)CN1C(=O)COc2ccc(S(=O)(=O)N3CCC(C)CC3)cc21)CC(C)C	0
O=C(NCc1ccccc1)O[C@H]1CC[C@@]23CCCN2C(=O)CCC[C@H]3C1	-1
CCOC(=O)[C@]12CCCC=C1N(CCCOC)C(=O)[C@@H]2CC(=O)NCc1ccccc1	-1
CCC(c1nnc(SCC(=O)Nc2ccc(S(N)(=O)=O)cc2)n1Cc1ccccc1)N(C)C (stereo not drawn)	1
Cc1cc(C)c(C(=O)CC(=O)c2cccnc2)c(C)c1	15*	TTR inh HuH7=-7;TTR up confirm=0
Cc1csc(SCC(=O)O)n1	7
O=S(=O)(N[C@@H]1CCCC[C@H]1N1CCOCC1)c1ccc(Cl)cc1	0
COc1ccc(CNC2CCC23CCC(C)CC3)cc1OC (stereo not drawn)	2
CCCOc1ccc(C(=O)OCC(=O)c2c(N)n(C)c(=O)n(C)c2=O)cc1OC	0
COC[C@H]1CCCN1c1ccc2c(c1)OCCCN(C1CC1)S2(=O)=O	0
O=C(Nc1c(-c2ccc(F)cc2)nc2ncccn12)c1ccccc1	2
NNS(=O)(=O)c1ccc(Cc2ncc(C(F)(F)F)cc2Cl)s1	3
CC(C)(C)OC(=O)NCCc1nnc(SCc2ccccc2)o1	-2
C[C@H]1C(=O)CC[C@@]23CCCN2C(=O)CCC[C@@H]13	1
C=CCN1C(=O)[C@H](CC(=O)N2CCCC2)[C@@]2(C(=O)OCC)CCCC=C12	2
Cc1ccc[n+](CC(=O)c2ccc(NC(=O)c3ccccc3)cc2)c1	1
CC1C(C#N)=C(N)OC2=C1C(=O)CC(c1ccccc1)C2 (stereo not drawn)	15*	TTR inh HuH7=-14;TTR up confirm=-1
CCn1cc(S(=O)(=O)N2CCCC2)cn1	14*	TTR inh HuH7=-5;TTR up confirm=1
COc1cccc(C2CC(=O)Nc3cc(OC)c(OC)cc32)c1 (stereo not drawn)	0
CCCCNC(=O)COCc1cc(-c2ccc3c(c2)OCO3)on1	-1
SMILES	TTR transcr act	others
CC(O)C(=O)N/N=C/c1cccc2ccccc12 (stereo not drawn)	-1
Cc1noc(C)c1COc1cccc(C(=O)OCCOc2ccc(F)cc2)c1	12*	TTR inh HuH7=-7;TTR up confirm=1
O=C1CCCC/C1=C/Nc1cccc(C(F)(F)F)c1	0
CCSc1nc2ccccc2n1CC(N)=O	0
COc1ccc(CCC(=O)NNC(=O)Nc2ccc(C(C)C)cc2)cc1	-1
CCOC(=O)c1sc(NC(=O)c2ccc(S(=O)(=O)N3CCOCC3)cc2)nc1-c1ccccc1	-1
CC(=O)COc1ccc2c(C)c(C)c(=O)oc2c1	14*	TTR inh HuH7=-9;TTR up confirm=8
CC(C)N1CCCCC(NC(=O)c2ccc(Cl)cc2Cl)C1=O (stereo not drawn)	-2
COc1ccc(C(=O)NNC(=O)C(=O)Nc2ccc(C)c(Cl)c2)cc1	1
CC(=O)Nc1ccc(NC(=O)Cn2ccc([N+](=O)[O-])n2)cc1	1
COC(=O)c1cc(-c2cccc(C#N)c2)c(=O)n2c1CCC2	-1
COc1cc(-c2c(C(=O)c3ccccc3)[nH]c(N)c2C(N)=O)ccc1O	3
CSc1ncccc1C(=O)OCc1ccccc1F	5
O=C(CSc1ncnc2nc[nH]c12)c1ccc([N+](=O)[O-])cc1	29*	TTR inh HuH7=2;TTR up confirm=-1
FC(F)(F)Oc1cccc(Cn2ccc3ccc(-c4ccc5ccn(Cc6ccccc6)c5c4)cc32)c1	0
COC(=O)[C@]12C[C@H](CC(=O)NCCCCc3ccccc3)C(=O)N(Cc3ccccc3)C1=C[C@H](COCc1ccccc1)O[C@@H]2C	-1

High-throughput results deposited in PubChem by The Scripps Research Institute Molecular Screening Center.
